# Source: ChEMBL document CHEMBL3988442, “University of Dundee, Small-Polar-MMV Screening Library” (2021)
# Biological target: T1, Aspartate--tRNA(Asp/Asn) ligase (Mycobacterium tuberculosis (strain ATCC 25618 / H37Rv)) (UniProt P9WFW3)
# T1 sequence (whole entry): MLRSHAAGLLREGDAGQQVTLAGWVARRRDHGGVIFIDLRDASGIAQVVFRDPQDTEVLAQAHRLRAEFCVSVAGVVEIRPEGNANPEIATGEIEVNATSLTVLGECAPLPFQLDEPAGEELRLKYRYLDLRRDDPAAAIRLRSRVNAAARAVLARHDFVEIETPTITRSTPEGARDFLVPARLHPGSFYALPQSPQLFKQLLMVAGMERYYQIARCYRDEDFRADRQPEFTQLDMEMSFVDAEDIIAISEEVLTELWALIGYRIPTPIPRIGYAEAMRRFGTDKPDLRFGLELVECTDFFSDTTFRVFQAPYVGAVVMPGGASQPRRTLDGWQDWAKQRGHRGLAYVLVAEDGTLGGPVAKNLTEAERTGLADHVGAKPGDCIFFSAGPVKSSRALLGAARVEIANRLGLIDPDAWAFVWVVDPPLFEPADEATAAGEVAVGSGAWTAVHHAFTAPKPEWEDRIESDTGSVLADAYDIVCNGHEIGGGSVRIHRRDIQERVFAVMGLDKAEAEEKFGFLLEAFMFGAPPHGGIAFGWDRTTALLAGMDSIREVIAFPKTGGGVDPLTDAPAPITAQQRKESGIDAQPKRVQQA
# Assay: Assay for Asp RNA synthetase-1 from Mycobacterium tuberculosis
# Type: functional
# Parameters: scale not given: in the data most compounds retested in dose-response had high values
# Settings: 30 µM
row,Structure (SMILES),Percent Effect [%]
1,CC(NCc1cccnc1)c1ccc(OCC(=O)NC2CC2)cc1 (stereo not given),4.26
2,CCOc1nnc(CNC2CCCN(c3ccc(C)nn3)C2)s1 (stereo not given),9.48
3,CCn1nc(C)c2nc(C(C)C)nc(NCCCO)c21,3.48
4,Cn1cc(C(=O)N2C[C@@H]3COC[C@]3(COCc3cccnc3)C2)cn1,-0.306
5,O=C(NCCCNc1ccccc1)c1scnc1Cl,-0.926
6,CC(C)c1nn(C)c(Cl)c1CNCc1ccc2c(c1)OCCO2,5.79
7,CC(C)N1CCC(Cc2cnc(-c3cccc(C(=O)O)c3)cn2)C1 (stereo not given),-5.2
8,O=C(NCCN1CCc2ccccc2C1)c1scnc1Cl,1.6
9,CC(C)CN1CCCC2(CCN(C(=O)c3cnccn3)C2)C1 (stereo not given),1.03
10,Cc1cnc(CN2CCOC(Cn3nc(C)nc3C)C2)cn1 (stereo not given),-1.8
11,COc1cccc(CNC(=O)N2CCN(Cc3cc(C)on3)CC2)c1,-2.94
12,CCOC(CC)C(=O)NCCC(=O)N1CCN(c2ncccn2)CC1 (stereo not given),1.17
13,CCc1n[nH]c(C2CN(C(=O)c3ccsc3)CCO2)n1 (stereo not given),-7.75
14,CC(C)C(C(=O)N1CCN(c2ccncc2)CC1)n1cncn1 (stereo not given),7.82
15,O=C(c1ccc(F)c(F)c1)N1CCCC1CN1CCCC1 (stereo not given),-3.65
16,c1ccc2oc(CCCN3CCOC(Cn4cccn4)C3)nc2c1 (stereo not given),0.605
17,CN(C)C(=O)CN1C(=O)CCC12CCN(Cc1cccn1C)CC2,4.89
18,COCCn1cc(C(=O)N2CCCC2c2cc(C)no2)ccc1=O (stereo not given),-2.11
19,Cn1nc(COc2cccnc2)c2c1CCN(c1cnccn1)C2,10.9
20,c1cc(CNCc2ccnc(N3CCOCC3)c2)c2c(c1)OCCO2,1.9

row,Structure (SMILES),Percent Effect [%]
1,CNS(=O)(=O)c1ccc(C(=O)NCCNc2ncccn2)cc1,-1.6
2,CCc1ccc(CCC(=O)N2CCOCC2c2ncon2)cc1 (stereo not given),2.77
3,O=S(=O)(N1CCCC1)N1CCCCC1CCc1ccccc1 (stereo not given),1.42
4,CC(C)C1CN(c2ncc(F)cn2)CCC(=O)N1Cc1ccc(F)cc1 (stereo not given),1.56
5,COc1ccccc1CN1CCC2(CC1)CC(Oc1ccccn1)CO2 (stereo not given),1.6
6,O=C(N1CCC(Nc2cccnn2)CC1)C1(c2ccc(F)cc2)CC1,4.44
7,CC(=O)N1CCN(c2cc(-c3ccccc3)nc3c(C)c(C)nn23)CC1,2.46
8,CCOc1cc(/C=C/c2ncc(C(=O)O)s2)ccc1O,0.568
9,Cc1cnn(CC2CCCN2Cc2coc(-c3ccccc3)n2)c1 (stereo not given),-5.72
10,CCO[C@@H]1CO[C@@]2(CCCN(Cc3scnc3C)C2)C1,-7.13
11,CCn1cc2c(n1)CN(Cc1ccncc1)CC2COCC1CC1 (stereo not given),1.43
12,CS(=O)(=O)NCc1nnc2n1CCN(CC1CC1)C2,2.77
13,Cc1noc2nc(C3CCN(Cc4ccncc4)CC3)cc(C(F)F)c12,5.43
14,Cc1cnn(CC2CCCN2c2nn3cc(C)nc3s2)c1 (stereo not given),-9.79
15,Cc1cc(CN2CCN(C(=O)c3sccc3C3CC3)CC2)on1,0.922
16,COc1ccc(C2CCCN2C(=O)CCNc2ncccn2)cc1 (stereo not given),5.17
17,CCC1c2cccn2CCN1C(=O)c1ccc2nonc2c1 (stereo not given),4.26
18,Cc1cc(NC(=O)CN2CCn3c(nnc3C3CC3)C2)n(C)n1,-5.68
19,O=C(NCCNc1ncccn1)Nc1cc(C(F)(F)F)c[nH]c1=O,-1.25
20,O=C(NCCOc1cccc(Cl)c1)C1CC(=O)N(CC2CC2)C1 (stereo not given),0
